Reference: the supplement of paper PMC7380943
Structures can show the parent of a compound that is named as a salt.

Tested on: CLZ3 (HCA2 human fibroblast dual HR-NHEJ reporter)
Assay: NHEJ repair efficiency (GFP+ cells) relative to control (log10 fold); higher = more non-homologous end joining
Settings: 5 µM; doxycycline 0.5 ug/mL
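Also: compound given one day ahead of doxycycline, which switches on I-SceI endonuclease to cut the chromosomally integrated reporter and create DSBs.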

| SMILES | NHEJ repair efficiency (log10) |
| --- | --- |
| CC1(C)OC(=O)C=C[C@]2(C)[C@H]3CC[C@@]4(C)[C@H](c5ccoc5)OC(=O)[C@H]5O[C@]54[C@]3(C)C(=O)C[C@@H]12 [Obacunone] | -0.0357 |
| OC[C@H]1O[C@@H](Oc2cc(O)cc(/C=C/c3ccc(O)cc3)c2)[C@H](O)[C@@H](O)[C@@H]1O [Polydatin] | 0.036 |
| O=C(/C=C/c1ccc(O)c(O)c1)O[C@H]1[C@H](O)C[C@](O)(C(=O)O)C[C@H]1O [Cryptochlorogenic Acid] | 0.102 |
| C[C@]12C[C@@H](O)[C@@H]3C[C@@]1(O[C@@H]1O[C@H](CO)[C@@H](O)[C@H](O)[C@H]1O)[C@@]3(COC(=O)c1ccccc1)C(=O)O2 [Albiflorin] | 0.0446 |
| OCCc1ccc(O)c(O)c1 [Hydroxytyrosol] | 0.0571 |
| NCCCC(=O)O [γ-Aminobutyric Acid] | -0.0944 |
| C[C@@H]1O[C@@H](OC[C@H]2O[C@@H](OCCc3ccc(O)c(O)c3)[C@H](O)[C@@H](O)[C@@H]2OC(=O)/C=C/c2ccc(O)c(O)c2)[C@H](O)[C@H](O)[C@H]1O [Forsythoside A] | 0.0797 |
| CC(CCC(OC1OC(COC2OC(CO)C(O)C(O)C2O)C(O)C(O)C1OC1OC(CO)C(O)C(O)C1O)C(C)(C)O)C1CCC2(C)C3CC=C4C(CCC(OC5OC(COC6OC(CO)C(O)C(O)C6O)C(O)C(O)C5O)C4(C)C)C3(C)C(O)CC12C (stereo not given) [Mogroside Ⅴ] | -0.025 |
| CC1(C)[C@H](OC(=O)c2ccccc2)CC[C@]2(C)C3=C([C@@H](O)C[C@@H]12)[C@@]1(C)CC[C@@]2(C)CC[C@@](C)(COC(=O)c4ccccc4)C[C@H]2[C@]1(C)CC3 [3,29-Dibenzoyl Rarounitriol] | -0.00463 |
| Cc1nc(C)c(C)nc1C [Ligustrazine hydrochloride] | 0.0819 |
| O=C(/C=C/c1ccc(O)c(O)c1)O[C@@H]1CC(O)(C(=O)O)C[C@@H](OC(=O)/C=C/c2ccc(O)c(O)c2)C1O (stereo not given in full) [Isochlorogenic acid A] | 0.0485 |
| C[C@H](CCC(=O)O)[C@H]1CC[C@H]2[C@@H]3[C@H](O)C[C@@H]4C[C@H](O)CC[C@]4(C)[C@H]3CC[C@]12C [Chenodeoxycholic Acid] | -0.124 |
| c1cc2c(cc1O[C@H]1OC[C@H]3[C@@H]1CO[C@@H]3c1ccc3c(c1)OCO3)OCO2 [Sesamolin] | 0.101 |
| O=C(O)/C=C/c1ccc(O)cc1 [P-Coumaric Acid] | 0.1 |
| O=C(O)CCC(=O)O [Succinic acid] | 0.006 |
| C[C@@H]1CC[C@@]2(OC1)O[C@H]1C[C@H]3[C@@H]4CC=C5C[C@@H](O)C[C@@H](O[C@@H]6O[C@H](C)[C@H](O)[C@H](O[C@@H]7OC[C@@H](O)[C@H](O)[C@H]7O)[C@H]6O[C@@H]6O[C@@H](C)[C@H](O)[C@@H](O)[C@H]6O)[C@]5(C)[C@H]4CC[C@]3(C)[C@H]1[C@@H]2C [Ophiopogonin D] | -0.0762 |
| Cc1c(O)cc2c(c1O)C(=O)c1ccc(O)c(O)c1C2=O [3-Hydroxymorindone] | -0.105 |
| CC(C)(O)CCc1c(O)cc(O)c2c(=O)c(O)c(-c3ccc(O)cc3)oc12 [Noricaritin] | -0.112 |
| CC(=O)O[C@@H]1C[C@@]23C[C@@]24CC[C@H](O[C@@H]2OC[C@@H](O)[C@H](O)[C@H]2O)C(C)(C)[C@@H]4CC=C3[C@]2(C)C[C@@H]3OC4(C[C@@H](C)[C@@H]3[C@@]12C)OC(O)C1(C)OC41 (stereo not given in full) [Cimicifugoside] | 0.0323 |
| C[C@@H]1O[C@@H](O[C@H]2C(=O)c3c(O)cc(O)cc3O[C@@H]2c2ccc(O)c(O)c2)[C@H](O)[C@H](O)[C@H]1O [Astilbin] | 0.0148 |
| C[C@@H]1O[C@@H](OC[C@H]2O[C@@H](OCCc3ccc(O)c(O)c3)[C@H](O)[C@@H](O)[C@@H]2O)[C@H](O)[C@H](O)[C@H]1O [Forsythoside E] | -0.0418 |
| COC(=O)c1c2c(c3ccccc3c1O)OC(C)(C)C=C2 [Rubimaillin] | 0.0202 |
| O=C1C[C@@H](c2ccccc2)Oc2cc(O)cc(O)c21 [Pinocembrin] | 0.123 |
| O=C1c2cccc(O)c2C(=O)c2c(O)cccc21 [1,8-Dihydroxyanthraquinone] | -0.286 |
| O=C1O[C@H]2[C@@H]3OC(=O)c4cc(O)c(O)c(O)c4-c4c(cc(O)c(O)c4O)C(=O)OC[C@H]2O[C@@H](OC(=O)c2cc(O)c(O)c(O)c2)[C@@H]3OC(=O)c2cc(O)c(O)c3c2[C@@H]2C1=CC(=O)[C@](O)(O3)C2(O)O [Geraniin] | -0.0851 |
